HT1080 IDH1KD tx = kills HT-1080 cells with IDH1 knockdown | Potency, µM (titrated, usually from 46.1 µM), inactives show top-dose activity, negative = toxicity, hits mostly cytotoxic | actives 2% (n = 360,000) | HT-1080 IDH1 knockdown viability, ATP luminescence, 48 h | AID 686971;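 further: 0% = DMSO wells and -100% = cell-free medium wells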
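Assay cells: HT-1080 with IDH1 knockdown, 750 per well, RPMI/5% FBS. Exposure: 48 h at 37 °C following 2 h pre-incubation. Read: CellTiter-Glo luminescence; fitted concentration-response, curve class assigned.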
HT1080NT lethal = kills 2HG-producing HT-1080-NT fibrosarcoma cells; HT-1080-NT fibrosarcoma viability, CellTiter-Glo ATP luminescence, 48 h; Potency, µM (highest dose often 46.1 µM), without a hit: at the highest dose activity, negative = less viability, usual class: cytotoxic; actives 1.6% (n = 360,000); AID 686970;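 further: NT is the 2HG producing partner of a matched IDH1 knockdown line; 0% = DMSO-treated cells and -100% = media-only wells without cells; nearly all actives have a fitted effect of over 55% in size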
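HT-1080-NT fibrosarcoma cells (2HG-overproducing), 750 cells/well in RPMI with 5% FBS, dosed after 2 h and incubated 48 h at 37C. CellTiter-Glo luminescence normalized to DMSO and no-cell wells; concentration-response curves fitted and classed.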
HepG2 tox = HepG2 cytotoxicity, counter-screen for TGF-b inhibitors; HepG2 CAGA-GFP viability, ATP luminescence, 18 h; Potency, µM (top dose mostly 46.1 µM), for the others: at the top dose activity change, negative = cytotoxicity, usual class: cytotoxic; actives 0.76% (n = 410,000); AID 588856
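CellTiter-Glo luminescence gave cytotoxicity after 18 hours at 37 degrees C. The cells were HepG2 CAGA-GFP in 1% FBS DMEM, stimulated with 500 pg/mL TGF-beta after compound addition. %Activity was normalised to no-cell wells (complete cell-killing) and DMSO (no toxicity), and curves were fitted and classified.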
ATXN2 expr inh = reduces ATXN2 reporter expression in HEK-293 cells; HEK-293 ATXN2-luciferase reporter, luminescence, 24 h; Potency, µM (titrated, usually from 57 µM), for the others: top-dose activity change, negative = inhibition, usual class: inhibitors; actives 0.72% (n = 360,000); AID 1745845; further: on the % scale 0 is the no-effect control and ±100 the full control effect; nearly all actives have a fitted effect of over 55% in size
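qHTS (up to 57 uM final) was run with 24 h compound exposure of reporter cells at 37 °C. Each well was multiplexed: SteadyGlo luminescence measured ATXN2-luciferase expression after a fluorogenic Gly-Phe-AFC viability readout (25 uM final).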
S2 tox = viability counter-screen for ATXN expression inhibitors | Potency, µM (titrated, usually from 56.7 µM), usual class: cytotoxic | AID 651635 | actives 0.49% (n = 400,000) | S2 cells (HEK-293 line with an ATXN2-luciferase reporter) viability, CellTiter-Fluor protease fluorescence, 24 h; further: nearly all actives have a fitted effect of over 40% in size
TGFb SMAD3 inh = inhibitors of TGF-b signaling. HepG2 CAGA-GFP TGF-b/SMAD3 reporter, GFP fluorescence, 18 h; TGF-beta stimulated, 500 pg/mL final. Potency, µM (titrated, usually from 46.1 µM), for the others: at the top dose activity, negative = inhibition, usual class: inhibitors. actives 1.2% (n = 410,000). AID 588855; further: on the % scale 0 is the no-effect control and ±100 the full control effect; nearly all actives have a fitted effect of over 65% in size
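GFP signal (ex488/em500-530) from TGF-beta-stimulated HEPG2 CAGA-GFP cells, 500 pg/mL final, 18 h at 37 degrees C in DMEM plus 1% FBS, normalized to unstimulated and DMSO-stimulated controls.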
Numbers without * were called inactive; i = inactive; u = inconclusive; x = not tested or not shown; [ ] = another dose, or the depositor's remark. In the library only some 3.8% were active in any assay of this set; here they are far more common. The call rests on the fitted dose curve; in most records, active means well fitted curve in the direction sought with a large enough effect; inconclusive means small, poorly fitted or top-dose-only effect, or another doubt; inactive means no such curve, though single readings can be large; an effect the other way counts as inactive or inconclusive. Potency means the concentration at half of the fitted maximal effect.

SMILES	HT1080 IDH1KD tx	HT1080NT lethal	HepG2 tox	ATXN2 expr inh	S2 tox	TGFb SMAD3 inh
COc1cccc(NC(=O)C2CCN(c3nnc(C)c4c(C)n(-c5ccccc5)nc34)CC2)c1	x	x	-38%	u	u	u
Cc1ccc2c(c1)C1CN(C)CCC1N2C(=O)c1cn(-c2ccccc2)nc1-c1ccccc1 (centres undefined)	21µM*	x	-44%	-11%	u	u
C/C(=N\Nc1ccccc1)c1c(O)n(-c2ccccc2)c(=O)[nH]c1=O	4.6µM*	u	-4%	-11%	i	-23%
COc1ccc(OC)c(CC(C)N)c1 (centres undefined)	x	x	x	2%[116 µM]	u	x
CC(C)N(CCNC(=O)CN1CCCC1=O)C(C)C	x	x	x	0%	x	x
N[C@H](CO)Cc1ccccc1	29µM*	-11%	-5%	-8%	i	0%
CCOC(=O)[C@]12Cc3cc(C)ccc3[C@H]1N(Cc1ccccc1)C(=O)c1cc(OC)ccc12	21µM*	u	x	u	32µM*	x
O=C1NC(=O)C(=Cc2ccc(-c3ccc(Cl)cc3)o2)C(=O)N1	7%	1%	-29%	u	28µM*	u
Cc1cccc(CN2C(=O)CN=C(c3ccccc3)c3cc(Cl)ccc32)c1	x	x	-41%	x	x	16µM*
Cc1ccc2c(c1)C1C[N+](C)(CC(=O)Nc3ccccc3Cl)CCC1N2C(=O)c1ccccc1Cl (centres undefined)	10%	3%	73%	5%	u	32%
Oc1ccc(Cl)cc1	1%	-1%	-4%	-12%	i	0%
C[C@H]1CNC(=O)c2c(C(=O)Nc3ccc(CNC(=O)OC(C)(C)C)cc3)ncn21	-9%	-20%	-9%	u	u	-33%
C[C@]12CC[C@H]3[C@@H](CCC4=CC(=O)CC[C@@H]43)[C@@H]1CC[C@@H]2OC(=O)CCc1ccccc1	x	x	x	-4%	i	x
Cc1cc(C)[n+](Cc2ccccc2)cc1C(N)=O	1%	u	-22%	7%	i	-7%
CC(C)(O)/C=C/C(=O)C(C)(O)C1C(O)CC2(C)C3CC=C4C(C=C(O)C(=O)C4(C)C)C3(C)C(=O)CC12C (centres undefined)	0.15µM*	0.65µM*	-57%	u	2.4µM*	u
CC(C)Oc1cccc(NC(=O)c2ccccc2C(F)(F)F)c1	x	x	x	-13%[116 µM]	i	x
CCOC(=O)[C@]12Cc3cc(OC)ccc3[C@H]1N(CC(=O)OC)C(=O)c1cc(OC)ccc12	u	u	x	20µM*	13µM*	x
CNC(=O)Oc1ccc(-c2cn3cc(C)ccc3n2)cc1	-29%	-11%	-61%	8.9µM*	i	-26%
C[C@@H]1CN([C@H](C)CO)C(=O)CCCn2nncc2CO[C@@H]1CN(C)C(=O)Nc1ccc(N2CCCCC2)cc1	10%	14%	-11%	9%	u	-2%
Cc1ccc(C)c(S(=O)(=O)c2nnn3c2nc(N2CCN(C)CC2)c2sccc23)c1	x	x	-16%	x	x	u
CCC(CC)(CNC(=O)CCCO)c1cccc(OC)c1	x	x	x	9%	i	x
COc1cc(/C=C/c2nc3ccccc3c(=O)n2-c2ccc(O)cc2)ccc1O	18µM*	16µM*	-111%	47%	i	u
Oc1ccc(O)c2c1C1(Cl)C(Cl)=C(Cl)C2(Cl)C1(Cl)Cl	23µM*	u	i	u	u	u
CCN1/C(=C/C=C/C2=[N+](CC)c3ccccc3C2(C)C)C(C)(C)c2ccccc21	10µM*	9.2µM*	-79%	x	7.9µM*	u
CC(=O)Oc1ccc2c3c1O[C@H]1[C@@H](OC(C)=O)C=C[C@H]4[C@@H](C2)N(C)CC[C@@]341	x	x	x	x	i	x
SMILES	HT1080 IDH1KD tx	HT1080NT lethal	HepG2 tox	ATXN2 expr inh	S2 tox	TGFb SMAD3 inh
O=C1NC(=O)C2(Cc3ccccc3N3CCCC32)C(=O)N1c1ccccc1 (centres undefined)	-4%	-5%	-14%	-5%	i	-1%
C/C=C(\CC)C(=O)NC(N)=O	x	x	x	x	i	x
CC(C)N[C@@H]1CCn2c(=O)[nH]c3cccc(c32)[C@@H]1O	x	x	x	4%	x	x
NC(Cc1ccc(C(F)(F)F)cc1)c1csc(Nc2nncc3ccccc23)n1 (centres undefined)	u	u	-79%	u	u	u
CN1C(=O)c2ccccc2Sc2ccc(NC(=O)c3ccc(C(F)(F)F)cc3)cc21	x	x	-5%	u	u	-1%
Cc1cccc(N(CC(=O)NCCSc2ccc(Cl)cc2)S(=O)(=O)c2ccccc2)c1C	x	x	-20%	x	x	u
CN(C)CCc1c[nH]c2cccc(OP(=O)(O)O)c12	x	x	x	-5%[116 µM]	i	x
COc1ccc(N/N=C/c2c(O)n(-c3ccc(C)c(C)c3)c(=O)[nH]c2=O)cc1	u	u	-10%	1%	i	-7%
CNc1ccc2nc3ccccc3[n+](C)c2c1	15µM*	21µM*	-1%	x	10µM*	-8%
CCCCCN1C(=O)c2cc(OC)ccc2[C@@]2(C(=O)OCC)Cc3cc(OC)ccc3[C@@H]12	13µM*	15µM*	x	u	x	x
COc1ccc(NS(=O)(=O)c2ccc3c(c2)CCCN3C(=O)C2CCC2)cc1OC	x	x	-23%	u	u	-13%
O=C1NC(=O)C(=Cc2ccc(Sc3ccccc3)o2)C(=O)N1	13µM*	18µM*	-185%	u	u	-49%
CSCCC(c1nnnn1-c1c(C)cccc1C)N1CCC(n2c(=O)[nH]c3ccccc32)CC1 (centres undefined)	-4%	-2%	-13%	0%	u	-18%

Compound activity deposited in PubChem by National Center for Advancing Translational Sciences (NCATS).
